Reference: PubChem BioAssay (NCI)
Values joined by “and” are separate entries in the source; they are usually repeats but may differ in a detail not shown here. Identical values can stand only once. The panel holds about 83,000 compounds, 20% with a hit somewhere; the sample as a whole holds those more often.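 Compound tested at a single concentration for 48 hours in 96-well plates; a percent growth value below 10 was scored as active.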 Active and inactive are the calls of the source.

What was measured:
Assay in all cases: NCI-60 one-dose screen, 48 h (100 = growth as untreated, 0 = no growth, -100 = all killed)
Details in all cases: 10 µM unless noted
SR leukemia = test system: SR leukemia
RPMI-8226 leukemia = test system: RPMI-8226 leukemia
OVCAR-8 ovarian = test system: OVCAR-8 ovarian
OVCAR-5 ovarian = test system: OVCAR-5 ovarian
OVCAR-4 ovarian = test system: OVCAR-4 ovarian
SK-OV-3 ovarian = test system: SK-OV-3 ovarian
OVCAR-3 ovarian = test system: OVCAR-3 ovarian
HS 578T breast = test system: HS 578T breast
NCI/ADR-RES ovarian = test system: NCI/ADR-RES ovarian
T-47D breast = test system: T-47D breast
BT-549 breast = test system: BT-549 breast
MDA-MB-435 melanoma = test system: MDA-MB-435 melanoma
SW-620 colon = test system: SW-620 colon
MCF7 breast = test system: MCF7 breast
HCT-116 colon = test system: HCT-116 colon
HCC-2998 colon = test system: HCC-2998 colon
KM12 colon = test system: KM12 colon
IGROV1 ovarian = test system: IGROV1 ovarian

Measured: growth

O=C(c1ccc(Cl)cc1)C1C(c2ccccc2)C1[N+](=O)[O-] (stereo not drawn)
inactive: SR leukemia 78% | RPMI-8226 leukemia 96.3% | OVCAR-8 ovarian 99% | OVCAR-5 ovarian 109% | OVCAR-4 ovarian 99% | SK-OV-3 ovarian 105% | OVCAR-3 ovarian 97.8% | HS 578T breast 96% | NCI/ADR-RES ovarian 99.7% | T-47D breast 89.3% | BT-549 breast 99.3% | MDA-MB-435 melanoma 114% | SW-620 colon 104% | MCF7 breast 96% | HCT-116 colon 106% | HCC-2998 colon 96.9% | KM12 colon 97.9%

Cc1cnc(N)s1
inactive: SR leukemia 101% | RPMI-8226 leukemia 95.9% | OVCAR-8 ovarian 92.8% | OVCAR-5 ovarian 90.7% | OVCAR-4 ovarian 103% | SK-OV-3 ovarian 89.7% | OVCAR-3 ovarian 105% | HS 578T breast 89.4% | NCI/ADR-RES ovarian 101% | BT-549 breast 100% | MDA-MB-435 melanoma 104% | SW-620 colon 103% | MCF7 breast 95.4% | HCT-116 colon 95.8% | HCC-2998 colon 92% | KM12 colon 103%

CCCCC/C(C)=N\NC(N)=S
inactive: SR leukemia 86.9% | RPMI-8226 leukemia 70.9% | OVCAR-8 ovarian 65.3% | OVCAR-5 ovarian 103% | OVCAR-4 ovarian 67.8% | SK-OV-3 ovarian 98.9% | OVCAR-3 ovarian 43.4% | HS 578T breast 87.6% | NCI/ADR-RES ovarian 48.8% | T-47D breast 33.6% | BT-549 breast 96.7% | MDA-MB-435 melanoma 84.4% | SW-620 colon 67.5% | HCT-116 colon 11.7% | HCC-2998 colon 97.8% | KM12 colon 93.5%

COc1cc(Cl)ccc1C
inactive: SR leukemia 71.2% | RPMI-8226 leukemia 105% | OVCAR-8 ovarian 87.5% | OVCAR-5 ovarian 71.1% | OVCAR-4 ovarian 76.4% | SK-OV-3 ovarian 93.2% | IGROV1 ovarian 72.3% | OVCAR-3 ovarian 111% | HS 578T breast 115% | NCI/ADR-RES ovarian 97.4% | BT-549 breast 102% | MDA-MB-435 melanoma 102% | SW-620 colon 52.8% | MCF7 breast 56.8% | HCT-116 colon 59% | HCC-2998 colon 105% | KM12 colon 92.8%

Nc1ccc2ccc(NS(=O)(=O)N3CCCCC3)cc2c1
inactive: RPMI-8226 leukemia 46% | OVCAR-8 ovarian 34.2% | OVCAR-5 ovarian 56.1% | OVCAR-4 ovarian 39.2% | SK-OV-3 ovarian 31.8% | HS 578T breast 20.9% | T-47D breast 46.8% | SW-620 colon 27.9% | MCF7 breast 17.8% | KM12 colon 15%
active: SR leukemia 6.48% | OVCAR-3 ovarian -9.56% | NCI/ADR-RES ovarian -24.8% | MDA-MB-435 melanoma -14.7% | HCT-116 colon 9.95% | HCC-2998 colon -3.22%

CN(C)C(=S)N(C)C
inactive: SR leukemia 94.9% | RPMI-8226 leukemia 98.2% | OVCAR-8 ovarian 109% | OVCAR-5 ovarian 105% | OVCAR-4 ovarian 101% | SK-OV-3 ovarian 99.7% | OVCAR-3 ovarian 107% | HS 578T breast 157% | NCI/ADR-RES ovarian 102% | T-47D breast 98.5% | BT-549 breast 107% | MDA-MB-435 melanoma 112% | SW-620 colon 107% | MCF7 breast 107% | HCT-116 colon 99.3% | HCC-2998 colon 103% | KM12 colon 109%

CN(C=O)c1ccccc1
inactive: SR leukemia 101% | RPMI-8226 leukemia 91% | OVCAR-8 ovarian 96.6% | OVCAR-5 ovarian 100% | OVCAR-4 ovarian 85.3% | SK-OV-3 ovarian 86.7% | OVCAR-3 ovarian 110% | HS 578T breast 100% | NCI/ADR-RES ovarian 97.4% | T-47D breast 86.7% | BT-549 breast 93.1% | MDA-MB-435 melanoma 102% | SW-620 colon 104% | MCF7 breast 87.4% | HCT-116 colon 89% | HCC-2998 colon 101% | KM12 colon 110%

COc1cc(NCCCCCCCNC(C)C)c2nccc(C)c2c1
active: MCF7 breast -1.6% and -9.72%
inactive: SR leukemia 80.1% and 36.1% | RPMI-8226 leukemia 81.1% and 92.7% | OVCAR-8 ovarian 86.4% and 89.7% | OVCAR-5 ovarian 88.3% and 96.9% | OVCAR-4 ovarian 15.8% | SK-OV-3 ovarian 93.8% and 72.9% | OVCAR-3 ovarian 22.8% and 26.4% | HS 578T breast 95% and 68.8% | NCI/ADR-RES ovarian 88.1% and 84.6% | T-47D breast 59.9% | SW-620 colon 98% and 73% | HCT-116 colon 73.3% and 50.4% | HCC-2998 colon 67.2% and 61.5% | KM12 colon 92.6% and 73.1%
93.9% (inactive) and 7.03% (active): MDA-MB-435 melanoma

N#Cc1c[nH]n2ccnc12
inactive: SR leukemia 120% | RPMI-8226 leukemia 112% | OVCAR-8 ovarian 98.2% | OVCAR-5 ovarian 107% | OVCAR-4 ovarian 118% | SK-OV-3 ovarian 95.3% | OVCAR-3 ovarian 110% | HS 578T breast 117% | NCI/ADR-RES ovarian 105% | T-47D breast 92.3% | BT-549 breast 98.3% | MDA-MB-435 melanoma 114% | SW-620 colon 119% | MCF7 breast 102% | HCT-116 colon 95.2% | HCC-2998 colon 113% | KM12 colon 109%

OCCS
inactive: SR leukemia 90.5% | RPMI-8226 leukemia 104% | OVCAR-8 ovarian 103% | OVCAR-5 ovarian 104% | OVCAR-4 ovarian 101% | SK-OV-3 ovarian 101% | IGROV1 ovarian 110% | OVCAR-3 ovarian 105% | HS 578T breast 106% | NCI/ADR-RES ovarian 102% | MDA-MB-435 melanoma 105% | SW-620 colon 109% | MCF7 breast 94.1% | HCT-116 colon 103% | HCC-2998 colon 93.9% | KM12 colon 103%

CCOC(=O)C(N)Cc1cc(I)c(O)c(I)c1 (stereo not drawn)
inactive: SR leukemia 89.3% and 104% | RPMI-8226 leukemia 96.4% and 107% | OVCAR-8 ovarian 110% and 104% | OVCAR-5 ovarian 109% and 107% | OVCAR-4 ovarian 108% and 107% | SK-OV-3 ovarian 107% and 96.6% | IGROV1 ovarian 115% and 104% | OVCAR-3 ovarian 113% and 102% | HS 578T breast 107% | NCI/ADR-RES ovarian 98.8% and 101% | MDA-MB-435 melanoma 105% and 114% | SW-620 colon 104% | MCF7 breast 107% and 103% | HCT-116 colon 110% and 95.3% | HCC-2998 colon 104% and 96.6% | KM12 colon 107%

COc1ccc(C(=O)C(O)c2ccc(OC)cc2)cc1 (stereo not drawn)
inactive: SR leukemia 102% and 94% | OVCAR-8 ovarian 99.8% and 101% | OVCAR-5 ovarian 111% and 109% | OVCAR-4 ovarian 103% and 102% | SK-OV-3 ovarian 106% and 101% | IGROV1 ovarian 102% and 110% | OVCAR-3 ovarian 112% and 107% | HS 578T breast 112% and 102% | NCI/ADR-RES ovarian 102% | T-47D breast 103% and 92.8% | BT-549 breast 109% and 98.9% | MDA-MB-435 melanoma 117% and 111% | SW-620 colon 105% and 107% | MCF7 breast 96.7% and 98.1% | HCT-116 colon 102% and 93% | HCC-2998 colon 111% and 108% | KM12 colon 110% and 99.8%
